# Measured values published in PubChem BioAssay (NCATS).
# Values without a mark were called inactive. Inconclusive results are not listed. Where a call stands in place of a potency, no number is given. Active and inactive are the calls of the source. Unless noted, calls come from the whole dose curve; as a rule, active = well fitted curve in the direction sought with a large enough effect; inconclusive = small, poorly fitted or top-dose-only effect, or another doubt; inactive = no such curve, though single readings can be large; an effect the other way counts as inactive or inconclusive.
# What was measured:
# Es-2 = assay: Primary qHTS to identify gynecologic anti-cancer compounds using libraries of approved drugs and bioactive compounds (AID 1345084); details: Gynecologic cancer cell panel viability, ATPlite luminescence, 48 h; series mostly up to 57.5 µM; note: nearly all actives have a fitted effect of over 55% in size; note: potency is the fitted concentration of half-maximal effect
# How it was run: (§1)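 In this quantitative HTS, cell killing is estimated from loss of ATP-dependent luciferase light. Cells see five compound concentrations over a 48 h exposure.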
# HeLa = assay: as above; details: Gynecologic cancer cell panel viability, ATPlite luminescence, 48 h; series mostly up to 57.5 µM
# How it was run: as §1
# Hek293T = assay: as above; details: Gynecologic cancer cell panel viability, ATPlite luminescence, 48 h, control line for the selectivity index; series mostly up to 57.5 µM
# How it was run: as §1
# JEG-3 = assay: as above; details: Gynecologic cancer cell panel viability, ATPlite luminescence, 48 h; series mostly up to 57.5 µM
# How it was run: as §1
# OV90 = assay: as above; details: Gynecologic cancer cell panel viability, ATPlite luminescence, 48 h; series mostly up to 57.5 µM
# How it was run: as §1
# PA-1 = assay: as above; details: Gynecologic cancer cell panel viability, ATPlite luminescence, 48 h; series mostly up to 57.5 µM
# How it was run: as §1
# SKOV3 = assay: as above; details: Gynecologic cancer cell panel viability, ATPlite luminescence, 48 h; series mostly up to 57.5 µM
# How it was run: as §1
# Tov-21-G = assay: as above; details: Gynecologic cancer cell panel viability, ATPlite luminescence, 48 h; series mostly up to 57.5 µM
# How it was run: as §1
# Tov112D = assay: as above; details: Gynecologic cancer cell panel viability, ATPlite luminescence, 48 h; series mostly up to 57.5 µM
# How it was run: as §1
# [1] = Drug repurposing screens with cells derived from glioblastoma tumor samples (AID 1345199); details: GBM patient neurospheres viability, ATP luminescence, 48 h; note: nearly all actives have a fitted effect of over 40% in size; note: potency is the fitted concentration of half-maximal effect
# How it was run: (§2)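 Four patient lines of CD133+ GBM neurospheres were screened at several concentrations; hits were retested in those lines plus three slower-growing GBM lines, using 48-hour treatment and ATP-based viability.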
# astro = assay: as above; details: viability, ATP luminescence, 48 h; series mostly up to 45.9 µM
# How it was run: as §2
# [2] = molecular target: Nuclear receptor subfamily 1 group I member 2 (Rattus norvegicus) (UniProt Q9R1A7); assay: qHTS assay for small molecule activators of the rat pregnane X receptor (rPXR) signaling pathway (AID 651751; call rule not given here); details: rPXR reporter cells, luciferase (One-Glo), 24 h
# Sequence of Nuclear receptor subfamily 1 group I member 2 (Rattus norvegicus) (Q9R1A7 whole entry, looked up): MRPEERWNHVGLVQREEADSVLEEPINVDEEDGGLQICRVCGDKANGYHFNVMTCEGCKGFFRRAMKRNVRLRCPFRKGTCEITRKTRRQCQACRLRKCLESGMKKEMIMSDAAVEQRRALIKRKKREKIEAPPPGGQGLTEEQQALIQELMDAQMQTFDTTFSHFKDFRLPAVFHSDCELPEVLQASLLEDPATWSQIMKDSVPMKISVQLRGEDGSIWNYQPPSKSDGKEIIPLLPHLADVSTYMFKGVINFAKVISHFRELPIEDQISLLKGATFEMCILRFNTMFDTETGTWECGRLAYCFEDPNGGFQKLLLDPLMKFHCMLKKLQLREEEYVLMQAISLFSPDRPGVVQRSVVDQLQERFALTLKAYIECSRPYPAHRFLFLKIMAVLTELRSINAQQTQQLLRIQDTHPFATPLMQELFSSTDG
# [3] = qHTS assay for small molecule activators of the human pregnane X receptor (PXR) signaling pathway (AID 720659; call rule not given here)
# [4] = at 45.9 µM (top of the series), tumour line D
# [5] = at 46.1 µM (top of the series), tumour line C
# [6] = at 45.9 µM (top of the series), tumour line B
compound,measurement,setting,value
CCCCCCCCCCC[C@@H](C[C@@H]1OC(=O)[C@H]1CCCCCC)OC(=O)[C@H](CC(C)C)NC=O,Potency,Es-2,inactive
same,Potency,HeLa,inactive
same,Potency,Hek293T,inactive
same,Potency,JEG-3,inactive
same,Potency,OV90,inactive
same,Potency,PA-1,inactive
same,Potency,SKOV3,inactive
same,Potency,Tov-21-G,inactive
same,Potency,Tov112D,inactive
same,"activity, negative = cell killing",[1]; [4],-23%
same,Potency,[1]; tumour line A,10 µM (active)
same,Potency,astro,22.4 µM (active)
O=C(CCN1CCN2CCCC2C1)N1c2ccccc2Sc2ccc(Cl)cc21 (stereo unspecified),Potency,Es-2,inactive
same,Potency,HeLa,inactive
same,Potency,Hek293T,inactive
same,Potency,JEG-3,inactive
same,Potency,OV90,inactive
same,Potency,PA-1,inactive
same,Potency,SKOV3,inactive
same,Potency,Tov-21-G,inactive
same,Potency,Tov112D,inactive
same,Potency,astro,inactive
CCc1oc2ccccc2c1C(=O)c1cc(I)c(O)c(I)c1,Potency,Es-2,inactive
same,Potency,HeLa,inactive
same,Potency,Hek293T,inactive
same,Potency,JEG-3,inactive
same,Potency,OV90,inactive
same,Potency,PA-1,inactive
same,Potency,Tov-21-G,inactive
same,Potency,Tov112D,inactive
same,"activity, negative = cell killing",[1]; [5],-3.24%
O=C(O)c1ccc(S(=O)(=O)N(Cl)Cl)cc1,Potency,Es-2,inactive
same,Potency,HeLa,inactive
same,Potency,Hek293T,inactive
same,Potency,JEG-3,inactive
same,Potency,OV90,inactive
same,Potency,PA-1,inactive
same,Potency,SKOV3,inactive
same,Potency,Tov-21-G,inactive
same,Potency,Tov112D,inactive
same,"activity, negative = cell killing",[1]; [6],-12%
same,"activity, negative = cell killing",[1]; [4],-8.56%
same,"activity, negative = cell killing",[1]; [5],-26.9%
same,Potency,astro,inactive
same,max response,[2],3.23%
same,outcome,[3],inactive
CO[C@H]1C=CO[C@@]2(C)Oc3c(C)c(O)c4c(O)c(c(/C=N/N5CCN(C)CC5)c(O)c4c3C2=O)NC(=O)/C(C)=C\C=C[C@H](C)[C@H](O)[C@@H](C)[C@@H](O)[C@@H](C)[C@H](OC(C)=O)[C@@H]1C,Potency,Es-2,inactive
same,Potency,HeLa,inactive
same,Potency,Hek293T,inactive
same,Potency,JEG-3,inactive
same,Potency,OV90,inactive
same,Potency,PA-1,inactive
same,Potency,SKOV3,inactive
same,Potency,Tov-21-G,inactive
same,Potency,Tov112D,inactive
same,Potency,astro,31.6 µM (active)
C#C[C@]1(O)CC[C@H]2[C@@H]3[C@H](C)CC4=C(CCC(=O)C4)[C@H]3CC[C@@]21C,Potency,Es-2,inactive
same,Potency,HeLa,inactive
same,Potency,Hek293T,inactive
same,Potency,JEG-3,inactive
same,Potency,OV90,inactive
same,Potency,PA-1,inactive
same,Potency,SKOV3,inactive
same,Potency,Tov-21-G,inactive
same,Potency,Tov112D,inactive
same,"activity, negative = cell killing",[1]; [6],-14.2%
same,Potency,[1]; tumour line A,31.6 µM (active)
same,Potency,astro,inactive
CN1CCN(c2c(F)cc3c(=O)c(C(=O)O)cn4c3c2SCC4)CC1,Potency,Es-2,inactive
same,Potency,HeLa,inactive
same,Potency,Hek293T,inactive
same,Potency,JEG-3,inactive
same,Potency,OV90,inactive
same,Potency,PA-1,inactive
same,Potency,SKOV3,inactive
same,Potency,Tov-21-G,inactive
same,Potency,Tov112D,inactive
same,"activity, negative = cell killing",[1]; [6],-10.6%
same,"activity, negative = cell killing",[1]; [5],-19.6%
same,Potency,astro,inactive
CN(C)C(=O)Nc1ccc(Cl)c(Cl)c1,Potency,Es-2,inactive
same,Potency,HeLa,inactive
same,Potency,Hek293T,inactive
same,Potency,JEG-3,inactive
same,Potency,OV90,inactive
same,Potency,PA-1,inactive
same,Potency,SKOV3,inactive
same,Potency,Tov-21-G,inactive
same,Potency,Tov112D,inactive
same,"activity, negative = cell killing",[1]; [6],-10.4%
same,"activity, negative = cell killing",[1]; [4],-7.69%
same,"activity, negative = cell killing",[1]; [5],-10.1%
same,Potency,astro,inactive
same,max response,[2],5.92%
same,outcome,[3],inactive
C=C1c2cccc(O)c2C(O)=C2C(=O)[C@]3(O)C(O)=C(C(N)=O)C(=O)[C@@H](N(C)C)[C@@H]3[C@@H](O)[C@H]12,Potency,Es-2,inactive
same,Potency,HeLa,inactive
same,Potency,Hek293T,inactive
same,Potency,JEG-3,inactive
same,Potency,OV90,inactive
same,Potency,PA-1,inactive
same,Potency,SKOV3,inactive
same,Potency,Tov-21-G,inactive
same,Potency,Tov112D,inactive
same,"activity, negative = cell killing","[1]; at 20 µM (top of the series), tumour line C",-24.5%
same,"activity, negative = cell killing","[1]; at 21.2 µM (top of the series), tumour line B",-7.73%
same,Potency,astro,inactive
C#C[C@]1(OC(C)=O)CC[C@H]2[C@@H]3CCC4=C/C(=N/O)CC[C@@H]4[C@H]3CC[C@@]21CC,Potency,Es-2,inactive
same,Potency,HeLa,4.47 µM (active)
same,Potency,Hek293T,inactive
same,Potency,JEG-3,inactive
same,Potency,OV90,inactive
same,Potency,PA-1,inactive
same,Potency,SKOV3,inactive
same,"activity, negative = cell killing",[1]; [5],-21.9%
same,Potency,[1]; tumour line A,8.91 µM (active)
CCCCCCCCCCCCCCCCO,Potency,Es-2,inactive
same,Potency,HeLa,inactive
same,Potency,Hek293T,inactive
same,Potency,JEG-3,inactive
same,Potency,OV90,inactive
same,Potency,PA-1,inactive
same,Potency,SKOV3,inactive
same,Potency,Tov-21-G,inactive
same,Potency,Tov112D,inactive
same,"activity, negative = cell killing",[1]; [6],-2.36%
same,"activity, negative = cell killing",[1]; [4],5.55%
same,"activity, negative = cell killing",[1]; [5],3.59%
same,Potency,astro,inactive
same,max response,[2],0.781%
same,outcome,[3],inactive
COc1cc(C(=O)N2CCCCCCC2)cc(OC)c1OC,Potency,Es-2,inactive
same,Potency,HeLa,inactive
same,Potency,Hek293T,inactive
same,Potency,JEG-3,inactive
same,Potency,OV90,inactive
same,Potency,PA-1,inactive
same,Potency,SKOV3,inactive
same,Potency,Tov-21-G,inactive
same,Potency,Tov112D,inactive
same,"activity, negative = cell killing",[1]; [6],-16.1%
same,"activity, negative = cell killing",[1]; [4],-20.1%
same,Potency,astro,inactive
OC(C#CCN1CCCC1)(c1ccccc1)c1ccccc1,Potency,Es-2,inactive
same,Potency,HeLa,inactive
same,Potency,Hek293T,inactive
same,Potency,JEG-3,inactive
same,Potency,OV90,inactive
same,Potency,PA-1,inactive
same,Potency,SKOV3,inactive
same,Potency,Tov-21-G,inactive
same,Potency,Tov112D,inactive
same,"activity, negative = cell killing",[1]; [6],-17.2%
same,"activity, negative = cell killing",[1]; [5],-29.1%
same,Potency,[1]; tumour line A,11.2 µM (active)
same,Potency,astro,inactive
COc1ccccc1N1CCN(CCCCNC(=O)c2ccc(-c3ccc(C(C)=O)cc3)cc2)CC1,Potency,Es-2,inactive
same,Potency,HeLa,inactive
same,Potency,Hek293T,inactive
same,Potency,JEG-3,inactive
same,Potency,OV90,inactive
same,Potency,PA-1,inactive
same,Potency,Tov-21-G,inactive
same,Potency,Tov112D,inactive
CCOC(=O)c1ccc(N)cc1,Potency,Es-2,inactive
same,Potency,HeLa,inactive
same,Potency,Hek293T,inactive
same,Potency,JEG-3,inactive
same,Potency,OV90,inactive
same,Potency,PA-1,inactive
same,Potency,SKOV3,inactive
same,Potency,Tov-21-G,inactive
same,Potency,Tov112D,inactive
same,"activity, negative = cell killing","[1]; at 21.2 µM (top of the series), tumour line D",-25.1%
same,Potency,[1]; tumour line B,14.1 µM (active)
same,Potency,astro,inactive
O=C(Nc1ccc([N+](=O)[O-])cc1)Nc1ccc([N+](=O)[O-])cc1,Potency,Es-2,inactive
same,Potency,HeLa,inactive
same,Potency,Hek293T,inactive
same,Potency,JEG-3,inactive
same,Potency,OV90,inactive
same,Potency,PA-1,inactive
same,Potency,SKOV3,inactive
same,Potency,Tov-21-G,inactive
same,Potency,Tov112D,inactive
same,"activity, negative = cell killing",[1]; [4],-14.3%
same,"activity, negative = cell killing",[1]; [5],-15.7%
same,Potency,astro,inactive
CC(C)CCCC(C)N (stereo unspecified),Potency,Es-2,inactive
same,Potency,HeLa,inactive
same,Potency,Hek293T,inactive
same,Potency,JEG-3,inactive
same,Potency,OV90,inactive
same,Potency,PA-1,inactive
same,Potency,SKOV3,inactive
same,Potency,Tov-21-G,inactive
same,"activity, negative = cell killing",[1]; [6],-9.11%
same,"activity, negative = cell killing",[1]; [4],-4%
same,"activity, negative = cell killing","[1]; at 46 µM (top of the series), tumour line A",-26.4%
same,"activity, negative = cell killing",[1]; [5],-27%
same,Potency,astro,inactive
